This passage reports growth results from PubChem BioAssay (NCI).

Among the test systems are RPMI-8226 leukemia; OVCAR-8 ovarian; OVCAR-5 ovarian; OVCAR-4 ovarian; SK-OV-3 ovarian; IGROV1 ovarian; OVCAR-3 ovarian; HS 578T breast; NCI/ADR-RES ovarian; T-47D breast; BT-549 breast; MDA-MB-435 melanoma; SW-620 colon; HCT-116 colon; HCC-2998 colon; KM12 colon; MCF7 breast.
Holding throughout (assay): NCI-60 one-dose screen, 48 h (100 = growth as untreated, 0 = no growth, -100 = all killed)
Settings in all cases: 10 µM unless noted

The structures appear in SMILES notation. Compounds without any hit were thinned out: in the full panel of roughly 83,000, 20% have a hit.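 Step 1: grow cells in 96-well plates. Step 2: add test compound at a single concentration. Step 3: incubate 48 h. Step 4: record percent growth.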 Values without a mark were called inactive. Calls of active or inactive are those of the source. The calls were made as follows: active = growth percent below 10; inactive = the rest.

For the compound `COC1CC2CCC(C)C(O)(O2)C(=O)C(=O)N2CCCCC2C(=O)OC(C(C)CC2CCC(O)C(OC)C2)CC(=O)C(C)C=C(C)C(O)C(OC)C(=O)C(C)CC(C)/C=C/C=C/C=C1C` (centres undefined), the growth in the assay on RPMI-8226 leukemia was 23.5%; in the assay on OVCAR-8 ovarian it was 38.2%; with OVCAR-5 ovarian, 59.2%; with OVCAR-4 ovarian, 34.5%; in the assay on SK-OV-3 ovarian it was 52.9%; with IGROV1 ovarian, 15.5%. For the same compound, the growth in the assay with OVCAR-3 ovarian was 50%; in the assay with HS 578T breast, 45.2%; with NCI/ADR-RES ovarian, 49.1%; in the assay on T-47D breast, 31.1%; in the assay on BT-549 breast it was 32.5%; with MDA-MB-435 melanoma, 43.6%. Further, the growth in the assay with SW-620 colon is 64.5%; in the assay with HCT-116 colon, 49.5%; in the assay on HCC-2998 colon, 50.4%; with KM12 colon, 69.8%.
`CCOc1ccccc1C(=O)OCC(=O)Nc1cccc(S(=O)(=O)N(C)C)c1`: the growth in the assay on RPMI-8226 leukemia was 85.8%; in the assay on OVCAR-8 ovarian, 92.9%; in the assay with OVCAR-5 ovarian it was 94.9%; in the assay on OVCAR-4 ovarian it was 95.2%; in the assay on SK-OV-3 ovarian it was 129%; in the assay with IGROV1 ovarian, 98.5%. Moreover, the growth in the assay with OVCAR-3 ovarian was 126%; in the assay with HS 578T breast, 95.3%; with NCI/ADR-RES ovarian it was 96.8%; with T-47D breast, 66.5%; in the assay with MDA-MB-435 melanoma, 96.2%; in the assay with SW-620 colon it was 97%. Also, the growth in the assay with MCF7 breast was 102%; in the assay with HCT-116 colon it was 96.1%; in the assay with HCC-2998 colon, 98.9%; in the assay on KM12 colon, 104%.
Take `C=CC1=C(C(=O)O)N2C(=O)[C@@H](NC(=O)/C(=N\O)c3csc(N)n3)[C@H]2SC1` (stereo in doubt): the growth was 113% with RPMI-8226 leukemia; 102% in the assay with OVCAR-8 ovarian; 95.7% with OVCAR-5 ovarian; 108% with OVCAR-4 ovarian; 107% with SK-OV-3 ovarian; 120% in the assay on IGROV1 ovarian. Moreover, the growth in the assay with OVCAR-3 ovarian was 108%; in the assay with HS 578T breast it was 103%; in the assay on NCI/ADR-RES ovarian, 98%; in the assay on T-47D breast, 114%; in the assay on BT-549 breast, 118%; in the assay with MDA-MB-435 melanoma, 109%. In addition, the growth is 106% with SW-620 colon, 105% with HCT-116 colon, 105% in the assay on HCC-2998 colon and 112% in the assay on KM12 colon.
As to `CCOC(=O)C(C(C)=O)c1nc2sc3cc(Cl)ccc3n2c(=N)c1C#N` (centres undefined), the growth is 97.9% with RPMI-8226 leukemia; 80.9% in the assay with OVCAR-8 ovarian; 114% with OVCAR-5 ovarian; 77.9% in the assay on OVCAR-4 ovarian; 84.6% with SK-OV-3 ovarian; 84.3% in the assay with IGROV1 ovarian. In addition, the growth in the assay on OVCAR-3 ovarian was 107%; in the assay on HS 578T breast it was 28.8%; in the assay with NCI/ADR-RES ovarian, 87.2%; in the assay with T-47D breast, 77.9%; in the assay on MDA-MB-435 melanoma, 104%; in the assay on SW-620 colon, 98.4%. For the same compound, the growth was 58.8% in the assay with MCF7 breast, 103% in the assay with HCT-116 colon, 131% with HCC-2998 colon and 44.1% with KM12 colon.
For `Clc1ccc([C@@H]2C[C@@H]3Cc4cc(Br)c5ccccc5c4N2O3)c(Cl)c1`, the growth in the assay on RPMI-8226 leukemia was 89.3%; in the assay with OVCAR-8 ovarian, 98.3%; in the assay with OVCAR-5 ovarian, 101%; in the assay on OVCAR-4 ovarian, 84.7%; in the assay on SK-OV-3 ovarian, 79.5%; with IGROV1 ovarian, 79.4%. Further, the growth in the assay with OVCAR-3 ovarian is 41.6%; in the assay with HS 578T breast, 92.3%; in the assay with NCI/ADR-RES ovarian it was 55.5%; in the assay on T-47D breast, 96.9%; in the assay on BT-549 breast it was 97.7%; in the assay with MDA-MB-435 melanoma, 4.61% (active). In addition, the growth in the assay with SW-620 colon is 55.4%; with HCT-116 colon, 76.6%; in the assay with HCC-2998 colon, 87%; in the assay with KM12 colon, 66.7%.
Turning to `CCOC(=O)C1=C(COCCN)NC(C)=C(C(=O)OC)C1c1ccccc1Cl` (centres undefined), the growth was 45.9% with RPMI-8226 leukemia; 82% with OVCAR-8 ovarian; 74.7% in the assay on OVCAR-5 ovarian; 78.9% with OVCAR-4 ovarian; 94.2% in the assay with SK-OV-3 ovarian; 73.6% in the assay with IGROV1 ovarian. The growth in the assay on OVCAR-3 ovarian is 68.5%; in the assay on HS 578T breast, 80.3%; in the assay on NCI/ADR-RES ovarian, 80%; in the assay on T-47D breast, 51.7%; with BT-549 breast it was 86.5%; in the assay on MDA-MB-435 melanoma it was 68.7%. The growth was 53.4% in the assay with SW-620 colon, 45.9% in the assay on HCT-116 colon, 3.32% (active) with HCC-2998 colon and 68.9% in the assay with KM12 colon.
`CN(C)c1nc(-c2ccco2)n2nc(-c3ccco3)cc2n1`: the growth in the assay with RPMI-8226 leukemia is 65.1%; in the assay on OVCAR-8 ovarian, 92.8%; with OVCAR-5 ovarian, 108%; in the assay with OVCAR-4 ovarian, 80.1%; in the assay on SK-OV-3 ovarian it was 98.7%; with IGROV1 ovarian it was 72.4%. In addition, the growth in the assay on OVCAR-3 ovarian was 92.9%; with HS 578T breast, 78.1%; with NCI/ADR-RES ovarian it was 90.7%; in the assay on T-47D breast, 38%; in the assay on BT-549 breast it was 94.3%; in the assay on SW-620 colon, 93.4%. Further, the growth in the assay on MCF7 breast was 28.3%; with HCT-116 colon, 91.6%; in the assay on HCC-2998 colon it was 88.5%; in the assay with KM12 colon, 61.3%.
As to `CO[C@H]1CC(O[C@@H]2/C(C)=C/C[C@@H]3C[C@@H](C[C@]4(CC[C@H](C)[C@@H](C5CCCCC5)O4)O3)OC(=O)[C@@H]3C=C(C)/C(=N/O)[C@H]4OC/C(=C\C=C\[C@@H]2C)[C@]43O)O[C@@H](C)C1O` (some centres undefined), the growth with RPMI-8226 leukemia is -28.8% (active); in the assay with OVCAR-8 ovarian, -51.3% (active); with OVCAR-5 ovarian it was -83% (active); in the assay with OVCAR-4 ovarian it was -88.5% (active); in the assay with SK-OV-3 ovarian, -98.4% (active); with IGROV1 ovarian, -47.4% (active). The growth in the assay with OVCAR-3 ovarian is -98.3% (active); in the assay with HS 578T breast it was -43.7% (active); in the assay on NCI/ADR-RES ovarian it was -76.3% (active); in the assay on T-47D breast, -78.1% (active); in the assay with BT-549 breast, -88.3% (active); in the assay with MDA-MB-435 melanoma, -86.1% (active). Besides, the growth in the assay with SW-620 colon is -73.2% (active); with HCT-116 colon, -95.6% (active); with HCC-2998 colon, -78.1% (active); in the assay on KM12 colon, -88.8% (active).
Take `Nc1c2ccccc2nc2ccccc12` (tested in a mixture with another compound): the growth in the assay on RPMI-8226 leukemia is 7.88% (active); in the assay with OVCAR-8 ovarian it was 4.39% (active); in the assay with OVCAR-5 ovarian it was 15.6%; in the assay on OVCAR-4 ovarian it was 19%; with SK-OV-3 ovarian, 32.6%; in the assay on IGROV1 ovarian it was 22.9%. Also, the growth with OVCAR-3 ovarian is 32.6%; in the assay with HS 578T breast, 42.9%; with NCI/ADR-RES ovarian, 19.4%; in the assay with T-47D breast, 28.9%; with BT-549 breast, 57.3%; in the assay on MDA-MB-435 melanoma, 18.6%. Besides, the growth in the assay on SW-620 colon is 15.6%; in the assay on HCT-116 colon, 13.6%; with HCC-2998 colon it was 28.7%; with KM12 colon, 23%.
